# Hits are enriched below; roughly 6.2% of the tested compounds scored in any of these assays.
# KB-3-1 tox – qHTS assay for MDR1-selective chemotherapeutics: Primary screen using the parental adenocarcinoma cell KB-3-1 | KB-3-1 viability, CellTiter-Glo ATP luminescence, 72 h | Potency, µM (doses to about 46.1 µM), hits mostly cytotoxic | 400,000 tested, 1.4% active; further: nearly all actives have a fitted effect of over 60% in size
#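 Screening of KB-3-1 cells (DMEM, 10% FBS, phenol-red free) ran from lowest to highest compound concentration; after 72 h at 37 °C viability was read luminescently and curves fitted.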
# HT1080 IDH1KD tx – qHTS for induction of synthetic lethality in tumor cells producing 2HG: qHTS for the HT-1080-IDH1KD cell line | HT-1080 IDH1 knockdown viability, ATP luminescence, 48 h | Potency, µM (series often up to 46.1 µM), actives largely listed as cytotoxic | 360,000 tested, 2% active
#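 Luminescent ATP read-out (CellTiter-Glo, 10 min at room temperature) after 48 h compound exposure at 37 °C gave viability of IDH1-knockdown HT-1080 cells. Activity was normalised to DMSO and cell-free wells, then fitted as concentration-response curves.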
# HT1080-NT tox – qHTS for induction of synthetic lethality in tumor cells producing 2HG: qHTS for the HT-1080-NT fibrosarcoma cell line | HT-1080-NT fibrosarcoma viability, CellTiter-Glo ATP luminescence, 48 h | Potency, µM (titrated, usually from 46.1 µM), actives largely listed as cytotoxic | 360,000 tested, 1.6% active | AID 686970, 2013;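 further: NT is the 2HG producing partner of a matched IDH1 knockdown line; nearly all actives have a fitted effect of over 55% in size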
#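 HT-1080-NT fibrosarcoma cells (2HG-overproducing), 750 cells/well in RPMI with 5% FBS, dosed after 2 h and incubated 48 h at 37C. CellTiter-Glo luminescence normalized to DMSO and no-cell wells; concentration-response curves fitted and classed.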
# KB-V1 MDR tox – qHTS assay for MDR1-selective chemotherapeutics: Primary screen using the drug-selected MDR subline cells KB-V1. Potency, µM (titrated, usually from 46.1 µM), usual class: cytotoxic. AID 1347076, 2019. KB-V1 MDR cells viability, CellTiter-Glo, 72 h. 400,000 tested, 3.4% active; further: nearly all actives have a fitted effect of over 60% in size
#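 Potencies derive from concentration-effect curves fitted to normalized luminescence (CellTiter-Glo) of KB-V1 cells treated for 72 h at 37 degrees C in phenol-red-free DMEM containing 10% FBS.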
# ATXN2 expr inh – Primary qHTS for Inhibitors of ATXN expression; HEK-293 ATXN2-luciferase reporter, luminescence, 24 h; Potency, µM (top dose mostly 57 µM), actives largely listed as inhibitors; 360,000 tested, 0.72% active; further: nearly all actives have a fitted effect of over 55% in size
#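 ATXN2-luciferase reporter cells (luciferase flanked by upstream and downstream ATXN2 gene portions) were treated 24 h at 37 °C with compounds at up to 57 uM. SteadyGlo luminescence gave expression; GF-AFC fluorescence gave viability.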
# S2 tox – Viability Counterscreen for Primary qHTS for Inhibitors of ATXN expression; S2 cells (HEK-293 line with an ATXN2-luciferase reporter) viability, CellTiter-Fluor protease fluorescence, 24 h; Potency, µM (doses to about 56.7 µM), most hits filed as cytotoxic; 400,000 tested, 0.49% active; AID 651635, 2014; further: nearly all actives have a fitted effect of over 40% in size
# A number is an active result; . = inactive; ? = inconclusive; / = no result shown; [ ] = another dose, or the depositor's remark. The call rests on the fitted dose curve; in most records, active means well fitted curve in the direction sought with a large enough effect; inconclusive means small, poorly fitted or top-dose-only effect, or another doubt; inactive means no such curve, though single readings can be large; an effect the other way counts as inactive or inconclusive.
SMILES,KB-3-1 tox,HT1080 IDH1KD tx,HT1080-NT tox,KB-V1 MDR tox,ATXN2 expr inh,S2 tox
COc1ccc(C(C)(O)c2nc(-c3ccc(OC)c(OC)c3)cs2)cc1 (configuration not stated),.,.,.,.,.,.
Cc1ccc(CNC(=O)CC(C)S(=O)(=O)c2ccc3c(c2)NC(=O)CS3)o1 (configuration not stated),.,.,.,.,.,.
CCOC(=O)[C@H](O)[C@@H](O)c1cccc([C@H](O)[C@@H](O)C(=O)OCC)c1,.,.,.,.,.,.
CC1=CC(C)(C)NC(=S)N1c1ccc(C)c(C)c1,?,.,.,.,.,.
C/C(=N\NC(N)=O)c1ccc(Cl)cc1,?,.,.,11.6µM,.,.
COc1ccc(S(=O)(=O)Nc2cccc(SC)c2)cc1OC,23µM,.,.,7.3µM,.,.
COc1ccc(Br)cc1C(=O)NC(=S)Nc1ccc(CN2CCOCC2)cc1,.,?,?,.,25µM,.
CC1=NC(=O)C(N=Nc2cccc(C(=O)O)c2)N1c1ccccc1 (configuration not stated),.,.,.[9.24 µM],.,8.9µM,?
COc1ccc(NC(=O)c2cc(C3CCCCN3C(=O)c3ccccc3)on2)c(C)c1 (configuration not stated),.,.,.,.,.,.
C[C@@H]1CN([C@H](C)CO)C(=O)c2c(c3ccccc3n2C)-c2ccccc2CO[C@H]1CN(C)Cc1ccc(C(F)(F)F)cc1,?,18µM,?,.,?,28µM
Cc1cc(F)ccc1NC(=O)CCCN(C)S(=O)(=O)c1ccc(F)cc1,.,.,.,?,.,.
CCCc1ccc2oc(C(=O)NCCN3CCCC(C(N)=O)C3)c(C)c2c1 (configuration not stated),.,.,.,.,/,.
COc1cccc(-n2c(=O)c3sc4ccccc4c3n(CC(=O)Nc3ccc(F)cc3F)c2=O)c1,.,/,/,.,.,?
COc1ccc(C2CC(c3cccs3)=NN2C(=O)c2ccccc2)cc1OC (configuration not stated),.,.,.,.,.,?
CC(C)CCOc1ccc(/C=N/N2C(=O)CSC2=S)cc1,.,.,.,.,.,.
COC(=O)[C@H]1C[C@@]2(O)CN(S(=O)(=O)c3ccc(C)cc3)C[C@@]2(OC(=O)Nc2cccs2)C[C@H]1C(=O)OC,.,.,.,.,.,.
O=C(Nc1ccc(-c2nc3ccccc3[nH]2)cc1)C1CCCO1 (configuration not stated),?,11µM,10µM,?,.,.
c1ccc2c(CCc3c[nH]c4ccccc34)ccnc2c1,?,/,/,.,/,/
O=C1[C@@H](Oc2ccccc2)[C@@H](c2ccncc2)N1c1ccccc1,.,20.6µM,?,.,.,.
Cc1cc(C(=O)N2CC=C(c3ccccc3)CC2)c2ccccc2n1,?,1.6µM,?,1.5µM,?,?
C=CCC1(CC=C)CCCN1C(=O)c1cc(COc2ccc(F)c(F)c2)on1,.,.,.,.,.,.
CSc1nc(Cl)c(Cc2ccc(OC(C)C)cc2)c(N2CCOCC2)n1,9.2µM,?,.,?,.,.
CC(=O)N1CCN(C(=O)CCN(c2ccccc2)S(=O)(=O)c2ccc(C)cc2)CC1,.,.,.,.,.,.
Cc1ccc(C)c(NC(=O)C2CCN(c3nn4c(=O)cc(C)nc4s3)CC2)c1,.,/,/,.,.,.
COc1cc(OC)nc(Nc2nc(C(N)Cc3ccc(C(F)(F)F)cc3)cs2)n1 (configuration not stated),?,?,18µM,?,?,?
SMILES,KB-3-1 tox,HT1080 IDH1KD tx,HT1080-NT tox,KB-V1 MDR tox,ATXN2 expr inh,S2 tox
Cc1ccc(C(=O)NC(=C(Cl)Cl)S(=O)(=O)c2ccccc2)cc1,.,?,?,16µM,/,?
O=C(Cc1ccccc1)Nc1ccc(NC(=O)c2cccs2)c(Cl)c1,.,.,.,21µM,.,?
CNC(=O)CCc1nc(-c2ccc(C(C)(C)C)cc2)no1,.,.,.,.,.,.
O=C(NC1CCCC1)C(c1ccc(F)cc1)N(Cc1ccc(F)cc1)C(=O)c1ccn[nH]1 (configuration not stated),?,.,.,.,.,.
COc1cc(C=CC(=O)c2ccccc2)cc(OC)c1OC,?,8.2µM,10.3µM,23.1µM,?,.
CC(C)(C)c1ccc(Oc2ccc(NC(=O)c3cccs3)cn2)cc1,?,12µM,15µM,?,.,?
CCn1c2ccccc2c2cc(NC(=O)c3cccc(OC)c3)ccc21,?,?,12.6µM,?,.,.
CCCN1C(=O)/C(=C2\SC(N3CCCCC3)=NC2=O)c2ccccc21,.,.,.,?,.,?
Cc1ccc(SCCNC(=O)c2ccc(C)c([N+](=O)[O-])c2)cc1,.,.,.,23.1µM,.,.
COC(=O)CN(c1ccc(OC)cc1)S(=O)(=O)c1ccc(OC)c(OC)c1,.,.,.,?,.,.
O=C1[C@@H]2Cc3c([nH]c4ccccc34)C(c3cccc(Br)c3)N2C(=O)CN1C1CCN(Cc2ccccc2)CC1 (some centres not stated),?,23µM,?,.,?,?
CC(OC(=O)c1ccc(Cl)nc1)C(=O)Nc1ccc(S(=O)(=O)N2CCCC2)cc1 (configuration not stated),.,.,.,?,.,.
CCN(Cc1ccccc1)c1ccc(/C=N/NC(=O)c2cccc(S(=O)(=O)N3CCOCC3)c2)cc1,?,21µM,?,?,.,.
COc1ccccc1-c1noc(-c2ccc(NCc3cccnc3)c([N+](=O)[O-])c2)n1,.,/,/,.,.,.
CCOC(=O)CS(=O)(=O)c1nc(-c2ccccc2)cc(C(F)(F)F)n1,13µM,6.51µM,9.2µM,?,.,.
Cc1[nH]c2ccccc2c1C(=O)CN1C(=O)C(=O)N(Cc2ccco2)C1=O,.,.,.,.,.,.
CC(C)(C)c1ccc(-c2nnc(-c3ccccc3NC(=O)c3ccc(F)cc3F)o2)cc1,.,/,/,.,.,.
COCC(C)n1c(C)cc(C(=O)COC(=O)c2cccn2C)c1C (configuration not stated),.,.,.,.,18µM,.
CCc1ccccc1NC(=O)Cn1cccc1C1=NC(c2ccccc2)CO1 (configuration not stated),.,16µM,?,?,.,.
COc1cccc(NC(=O)C(=O)N2CCOCC2)c1,.,.,.,.,.,.
Cc1ccc(S(=O)(=O)N2CCN(C(=O)Cn3c(=O)oc4ccccc43)CC2)c(C)c1,.,.,.[9.24 µM],.,.,.

# Screening data from PubChem.
